Data published in PubChem BioAssay AID651690 (Sanford-Burnham Center for Chemical Genomics, 2012).
The other results are listed elsewhere or left out. Unmarked numbers belong to inactive results. No stated cut-off is given here; in the data, active means inhibition mostly above about 32% (no sharp cut-off); inactive means mostly below about 29%.

Target: Sentrin-specific protease 1 (Homo sapiens) (UniProt Q9P0U3)
Assay: human SENP1 catalytic domain inhibitors, confirmation, biochemical, kinetic FRET, single concentration (AID 651690);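 further: 0% = DMSO with enzyme and 100% = no enzyme substrate only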
Conditions: recombinant SENP1, CyPet-SUMO1-YPet FRET kinetic cleavage; at 10 µM; hits give high values

Sequence of Sentrin-specific protease 1 (Homo sapiens) (Q9P0U3 419-644 limits assumed): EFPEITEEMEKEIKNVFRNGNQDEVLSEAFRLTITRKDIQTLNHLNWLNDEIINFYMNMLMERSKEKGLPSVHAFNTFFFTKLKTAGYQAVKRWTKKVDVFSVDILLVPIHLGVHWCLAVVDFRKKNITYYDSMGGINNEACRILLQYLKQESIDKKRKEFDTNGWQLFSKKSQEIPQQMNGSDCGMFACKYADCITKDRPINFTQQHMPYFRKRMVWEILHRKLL

## COc1ccccc1N=Nc1c(O)[nH]c(=S)[nH]c1=O
  inhibition: 31.3%
